The results in this text go back to PubChem BioAssay (Tox21).

A short description of assay [1]: qHTS assay to identify small molecule agonists of the NFkB signaling pathway - cell viability counter screen (AID 1159515; calls by dose curve; note: nearly all actives have a fitted effect of over 55% in size; note: potency is the fitted concentration of half-maximal effect). The gist of the method: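 Viability in NFkB-bla ME-180 cells was measured by CellTiter-Glo luminescence, 30 min room temperature, in wells already treated 5 hr with compounds and read for reporter FRET.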
(In qHTS, concentration-response curves come from the screen itself.)

The nature of assay [2]: qHTS assay to identify small molecule agonists of the endoplasmic reticulum stress response signaling pathway (AID 1159516; active = well fitted activation curve with a large enough effect in the signal ratio in the repeat runs, not every such curve was filed as active; the % refers to the signal ratio). The gist of the method: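 ER stress element reporter (bla) in HeLa. 1,500 cells/well, overnight attachment; 5 hr compound; 2 hr RT substrate; dual-emission fluorescence.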
Assay [3] is described as follows: qHTS assay to identify small molecule agonists of the endoplasmic reticulum stress response signaling pathway - cell viability counter screen (AID 1159517; calls by dose curve; note: nearly all actives have a fitted effect of over 50% in size; note: potency is the fitted concentration of half-maximal effect). The gist of the method:
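HeLa cells carrying an ESRE-driven beta-lactamase reporter receive compound for 5 hr at 37 C. Cell viability is then gauged with CellTiter-Glo by luminescence, 30 min at room temperature.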

The nature of assay [4]: qHTS assay to identify small molecule agonists of the AP-1 signaling pathway - cell viability counter screen (AID 1159525; calls by dose curve; note: nearly all actives have a fitted effect of over 55% in size). The procedure, abridged:
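Luminescent ATP readout (Cell Titer Glo, 30 min RT), normalised to DMSO and tetra n-octyl ammonium bromide controls. Cells were ME-180 AP-1-bla in 0.5% dialyzed FBS Opti-MEM, with a 5 h, 37 °C compound exposure.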

Assay [5] in a line: qHTS assay to identify small molecule agonists of the AP-1 signaling pathway (AID 1159526; calls by dose curve).
The nature of assay [6]: qHTS assay to identify small molecule agonists of the RXR signaling pathway - cell viability counter screen (AID 1159529). Note: nearly all actives have a fitted effect of over 50% in size. Note: potency is the fitted concentration of half-maximal effect. The procedure, abridged: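 RXR-alpha-UAS-bla HEK 293T cells in medium with 2% charcoal-stripped FBS were pre-incubated 5 hr, then compound-treated 16 hr at 37 C. Viability was read by CellTiter-Glo luminescence in the same wells as the beta-lactamase assay, with tetraoctyl ammonium bromide as positive control.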

A short description of assay [7]: qHTS assay to identify small molecule antagonists of the estrogen related receptor (ERR) signaling pathway - cell viability counter screen (AID 1224818).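 Note: viability measured after 17.5 h of compound exposure.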 The gist of the method: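 Here, ERR cells are plated at 2,000 cells per well, allowed 6 h to attach, and treated with compounds in DMSO for 17.5 h at 37 C. CellTiter-Fluor is then added and fluorescence read after 30 min.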

A short description of assay [8]: qHTS assay to identify small molecule antagonists of the estrogen related receptor (ERR) signaling pathway (AID 1224819; note: potency is the fitted concentration of half-maximal effect; nearly all actives have a fitted effect of over 50% in size). The gist of the method: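 LOPAC library screened for antagonism as reduced One-Glo luminescence in ERR reporter cells (2,000/well). Compounds were added after 6 h pre-incubation and left 18 h at 37C; reading followed a 30 min room-temperature reagent step.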

Assay [9] can be described thus: qHTS assay to identify small molecule agonists of the estrogen related receptor (ERR) signaling pathway (AID 1224820). The procedure, abridged: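 Cells: ERR line from NTP, 2,000/well. Pre-incubation 6 h, 37 C/5% CO2. Compound (DMSO) pin transfer, 18 h 37 C. One-Glo, 30 min RT, luminescence.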
The nature of assay [10]: qHTS assay to identify small molecule agonists of the estrogen related receptor signaling pathway with the pleiotropic PPARgamma coactivator (PGC) (AID 1224823). The gist of the method:
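Steps: plate PGC/ERR cells at 2,000 cells/well; incubate 6 h, 37 C/5% CO2; pin-transfer compounds (DMSO); incubate 18 h, 37 C; add One-Glo; 30 min RT; read luminescence.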

A short description of assay [11]: qHTS assay to identify small molecule agonists of the vitamin D receptor (VDR) signaling pathway - cell viability counter screen (AID 743224). Note: nearly all actives have a fitted effect of over 50% in size. The procedure, abridged:
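VDR-bla cell line, quantitative HTS format; 16 h compound incubation (37C, 5% CO2); ATP-based CellTiter-Glo luminescence measured in the reporter assay wells.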

Assay [12] can be described thus: qHTS assay to identify small molecule antagonists of the vitamin D receptor (VDR) signaling pathway - cell viability counter screen (AID 743225). Note: nearly all actives have a fitted effect of over 50% in size. The procedure, abridged: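 VDR-UAS-bla HEK 293T cells were plated and incubated 4 h at 37C, then dosed with compound plus 3 nM (final) 1-alpha,25-dihydroxyvitamin D3 for 16 h. After the 2 h beta-lactamase read, viability in the same wells was read as CellTiter-Glo luminescence after 30 min at room temperature.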

Assay [13] addresses Retinoic acid receptor RXR-alpha (Homo sapiens) (UniProt P19793). Put plainly: qHTS assay to identify small molecule agonists of the RXR signaling pathway (AID 1159527; calls by dose curve; note: nearly all actives have a fitted effect of over 35% in size). The gist of the method:
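GeneBLAzer RXR-alpha-UAS-bla HEK 293T cells in 2% charcoal-stripped FBS medium were exposed to compounds for 16 hr at 37 C in agonist mode. Beta-lactamase reporter read as 460/530 nm FRET ratio after 2 hr substrate loading.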

Assay [14] is described as follows: qHTS assay to identify small molecule agonists of the retinoic acid receptor (RAR) signaling pathway (AID 1159553). The note with it: C3RL4 RARE luciferase reporter, agonist, 6 h; activation: at 73.3 µM (top of the series) unless noted. The procedure, abridged: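 Cell line C3RL4, RARE luciferase reporter. Treatment: compounds in DMSO, 6 hr, 37 C, 5% CO2, after overnight plating. Detection: luminescence, 30 min RT after reagent.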

The target of assay [15] is Nuclear receptor ROR-gamma (Homo sapiens) (UniProt P51449). As to the kind of experiment: qHTS assay to identify small molecule antagonists of the retinoid-related orphan receptor gamma (ROR-gamma) signaling pathway (AID 1159521; note: nearly all actives have a fitted effect of over 50% in size; note: potency is the fitted concentration of half-maximal effect). The procedure, abridged: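 Tet-on ROR-gamma CHO cells with ROR response element-luciferase reporter; compounds added 2 hr before 1 uM doxycycline induction, then 16 hr at 37 C. Antagonism scored as decreased ONE-Glo luminescence.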

A short description of assay [16]: qHTS assay to identify small molecule antagonists of the retinoid acid receptor (RAR) signaling pathway - cell viability counter screen (AID 1159551). Note: nearly all actives have a fitted effect of over 35% in size. The gist of the method:
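Following overnight attachment, C3RL4 reporter cells received DMSO-dissolved compounds and then retinol (1 uM final). Six hours later at 37 C, ATP content was measured by CellTiter-Glo luminescence.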

A short description of assay [17]: qHTS assay to identify small molecule antagonists of the retinoic acid receptor (RAR) signaling pathway (AID 1159552; note: nearly all actives have a fitted effect of over 50% in size; note: potency is the fitted concentration of half-maximal effect). The gist of the method: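 Retinol signaling pathway inhibitors screened in C3RL4 RARE-luciferase reporter cells seeded overnight at 37 C, then compounds added with 1 uM (final) retinol as pathway substrate. After 6 hr at 37 C, luciferase luminescence read after 30 min at room temperature.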

Several values for one entry are separate records, joined by “and”; a condition that tells them apart may be missing. Identical values can stand only once. Inconclusive results are not listed. Unmarked numbers belong to inactive results. Activity calls are given as the source filed them. Unless noted, calls come from the whole dose curve; as a rule, active = well fitted curve in the direction sought with a large enough effect in the repeat runs; inconclusive = weak or mixed curves; inactive = no such curve, though single readings can be large; an effect the other way counts as inactive or inconclusive.

Sequence of Retinoic acid receptor RXR-alpha (Homo sapiens) (P19793 whole entry, looked up): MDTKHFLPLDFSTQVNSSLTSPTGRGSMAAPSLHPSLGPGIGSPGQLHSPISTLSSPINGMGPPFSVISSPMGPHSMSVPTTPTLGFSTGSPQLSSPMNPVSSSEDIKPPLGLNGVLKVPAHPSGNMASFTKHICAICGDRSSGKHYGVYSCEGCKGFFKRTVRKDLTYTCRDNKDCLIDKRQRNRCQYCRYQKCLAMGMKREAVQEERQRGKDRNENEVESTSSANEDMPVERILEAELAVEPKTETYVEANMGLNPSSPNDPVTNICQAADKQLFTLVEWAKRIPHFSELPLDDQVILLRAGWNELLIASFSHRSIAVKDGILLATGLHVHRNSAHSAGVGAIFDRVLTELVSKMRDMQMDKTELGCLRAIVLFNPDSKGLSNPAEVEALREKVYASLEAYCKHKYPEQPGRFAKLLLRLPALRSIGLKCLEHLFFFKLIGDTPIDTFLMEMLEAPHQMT

Turning to `CC(=O)[C@H]1CC[C@H]2[C@@H]3CCC4=CC(=O)CC[C@]4(C)[C@H]3CC[C@]12C`, the Potency entry in [1], in assay [2], in assay [3], in [4] and in assay [5] was “inactive” each time. The Potency was 38.7 µM (active) and 43.6 µM (active) in assay [6]; 11.9 µM (active) in assay [8]. Further, the compound was classed as inactive in assay [7], in assay [9] and in assay [10].
With `Nc1ccc(NCCO)c([N+](=O)[O-])c1`, the Potency result in [11], in [12], in assay [1], in [2], in assay [3] and in assay [4] was “inactive” throughout. The Potency result in assay [5], in assay [13] and in assay [14] was “inactive” each time.
`CN1CCN(Cc2cc(-c3ccc4[nH]c(=O)oc4c3)co2)[C@@H](c2ccc(F)cc2)C1`: the Potency result in assay [1], in [2], in [3], in [4], in assay [6] and in assay [16] was “inactive” throughout. For the same compound, the Potency in assay [15] is 26.3 µM (active).
Turning to `CCCc1ccc(OCC(=O)N2CCN(C(=O)COc3ccc(CCC)cc3OC)CC2)c(OC)c1`, the Potency result in assay [11], in [12], in assay [1], in [2], in assay [3] and in [4] was “inactive” throughout. Besides, the Potency entry in assay [5] and in assay [16] was “inactive” in each case.
Take `C=CC(=O)Nc1cc2c(Nc3ccc(F)c(Cl)c3)ncnc2cc1OCCCN1CCOCC1`: the Potency result in assay [11], in assay [12], in assay [2] and in assay [15] was “inactive” throughout. Also, the Potency was 15.1 µM (active) in assay [1], 16.9 µM (active) in assay [3], 4.77 µM (active) in assay [6] and 7.5 µM (active) in [17].
Consider `Sc1nc2ccccc2s1`, for which the Potency entry in assay [12], in assay [1], in assay [2], in assay [3], in assay [4] and in assay [6] was “inactive” in each case. In addition, the Potency entry in assay [16] and in assay [17] was “inactive” throughout.
`COc1cc(S(=O)(=O)O)c(C)cc1N=Nc1c(O)ccc2cc(S(=O)(=O)O)ccc12`: the Potency entry in assay [11], in assay [12], in assay [1], in assay [2], in assay [3] and in assay [4] was “inactive” each time. Further, the Potency entry in assay [5], in assay [13] and in assay [6] was “inactive” throughout.
In the case of `O=c1[nH]c2ccccc2n1CCCN1CCN(C(c2ccccc2)c2ccccc2)CC1`, the Potency entry in [11], in assay [12], in [1], in assay [2], in assay [3] and in assay [4] was “inactive” in each case. Moreover, the Potency result in assay [5] and in assay [16] was “inactive” each time.
Regarding `Cc1ccc(O)c(O)c1`, the Potency entry in assay [12], in assay [1], in assay [2], in assay [3], in assay [4] and in assay [5] was “inactive” each time. Besides, the Potency result in assay [13] was “inactive”.
As to `CC(C)=CCC1=C(O)c2ccccc2C(=O)C1=O`, the Potency result in assay [11], in assay [1], in assay [2], in [3], in [4] and in assay [6] was “inactive” in each case. In addition, the Potency entry in assay [16], in assay [17] and in [14] was “inactive” throughout. The Potency in assay [15] is 13.6 µM (active).
As for `COC(=O)C1=C(C)NC(C)=C(C(=O)OCCN2CCN(C(c3ccccc3)c3ccccc3)CC2)C1c1cccc([N+](=O)[O-])c1` (stereo not drawn), the Potency entry in assay [11], in assay [1], in assay [2], in assay [3], in [4] and in assay [6] was “inactive” in each case. In addition, the Potency entry in [16] was “inactive”.
As to `NC(=S)NC(N)=S`, the Potency result in [11], in [1], in [2], in [3], in assay [15] and in [4] was “inactive” in each case. For the same compound, the Potency result in assay [16] and in assay [17] was “inactive” in each case.
Take `CC1=Nc2ccccc2C1(C)C`: the Potency result in assay [11], in assay [12], in assay [1], in [2], in [3] and in assay [4] was “inactive” in each case. Besides, the Potency in [15] is 17.2 µM (active).
Take `CC1(C)CCC[C@]2(C)[C@H]3CC(=O)O[C@]3(C)CC[C@@H]12`: the Potency entry in [11], in [12], in assay [1], in assay [2], in assay [3] and in assay [15] was “inactive” in each case. Besides, the Potency entry in [14] was “inactive”.
